The sample as a whole holds a higher share of hits than the screen did.
HIV RNase H inh-1: HIV-1 RT RNase H inhibitors, primary screen, biochemical, fluorescence | 65,000 tested, 1.9% active | RT-RNase H RNA/DNA duplex cleavage | inhibition, % at 10 µM | AID 565, 2006; in the data active = inhibition above about 50%
HIV RNase H inh-2: HIV-1 RT RNase H inhibitors, retest, confirmation, biochemical | Recombinant RT RNase H, fluorescent RNA/DNA duplex cleavage | inhibition, % at 10 µM | 1,000 tested, 39% active | shares compounds with HIV RNase H inh-1; in the data active = inhibition above about 48%; inconclusive = no clear call, values can overlap the other calls
Numbers without * were called inactive; ? = inconclusive.

SMILES | HIV RNase H inh-1 | others
O=S(=O)(/N=S1/CC=CCN1S(=O)(=O)c1ccccc1)c1ccccc1 (centres undefined) | 79* | HIV RNase H inh-2=60*
O=C(CSc1n[nH]c(-c2ccncc2)n1)c1ccccc1 | -5
COC(=O)c1ccc(C2C(C(C)=O)=C(C)Nc3ncnn32)cc1 (centres undefined) | -13
CCCn1nnnc1SCC(=O)Nc1ccc(F)cc1 | 2
Cc1ccc(NC(=O)COc2ccc(/C(N)=N/O)cc2)cc1C | -9
Cc1ccc(-c2nnn(CC(=O)Nc3cccc4cccnc34)n2)o1 | -9
CCOC(=O)C(C)Sc1nc2c(c(=O)[nH]c(=O)n2C)n1Cc1ccc(Cl)cc1 (centres undefined) | 71* | HIV RNase H inh-2=24
O=C(NCc1ccco1)c1cc2cc3ccc(Cl)cc3nc2o1 | 66* | HIV RNase H inh-2=58*
COc1cccc(C(c2sc3nc(C)nn3c2O)N2CCC3(CC2)OCCO3)c1 (centres undefined) | -24
CC(=O)c1cccc(S(=O)(=O)N(CCCO)Cc2cc3ccc(C)cc3[nH]c2=O)c1 | -28
COc1ccc(NC(=O)N2CCCCC2)cc1 | 0
O=C(CSc1ncn(-c2ccccc2)n1)Nc1ccc(Br)cn1 | 55*
Cc1nn(-c2ccccc2)c2nc(-c3ccco3)cc(C(=O)O)c12 | 23
Cn1cc(Cl)nc1C(O)c1ccccc1 (centres undefined) | -3
Cc1cccc(NC(=O)c2cc(NC(=O)c3ccco3)ccc2N2CCCCC2)c1 | 73* | HIV RNase H inh-2=?
COc1ccc(-c2nnc(SCC(=O)N3CCCC3)o2)cc1OC | 4
CCSc1ccccc1C(=O)Nc1cc(C)on1 | -4
CCCCNC(=O)c1cnc2n(c1=O)CCS2 | -5
COC(=O)c1ccc(-c2ccc(CNCC(O)c3ccccc3)o2)cc1 (centres undefined) | -4
O=C1CC(N(O)C2CC(=O)N(Cc3ccccc3)C2=O)C(=O)N1Cc1ccccc1 (centres undefined) | 28
Cc1cc(C)c(C#N)c(SCC(=O)OC2CCCCC2)n1 | -44
Cc1ccc(NC2=NC(c3ccco3)n3c(nc(C)cc3=O)N2)c(C)c1 (centres undefined) | 3
CC(C)Cn1c(N)c(C(=O)NCCN2CCOCC2)c2nc3ccccc3nc21 | -36
CCOC(=O)N1CCN(C(=O)c2cn(CCOC)c(=O)c3c2c2ccccc2n3C)CC1 | -1
Cc1[nH]c2c(C)cccc2c(=O)c1Br | -7
SMILES | HIV RNase H inh-1 | others
C=CCn1c(COc2ccc(Cl)cc2)nnc1SCC(=O)N1CC(=O)Nc2ccccc21 | -7
CC(=O)c1cccc(NC(=O)N2CCCC2C(=O)NC2CCCCC2)c1 (centres undefined) | -5
Cc1cccc(Nc2n[nH]c(=S)s2)c1C | 77* | HIV RNase H inh-2=85*
CCOC(=O)C1=C(C)NC(SCc2cc(=O)[nH][nH]2)=C(C#N)C1c1cccs1 (centres undefined) | 1
O=C(CSc1nnc(-c2ccc(F)cc2)o1)Nc1ccc(S(=O)(=O)N2CCCC2)cc1 | -40
C/C=C/Cn1c(Br)nc2c1c(=O)[nH]c(=O)n2C | -8
Cc1nn2c(c1-c1ccccc1)NC1=C(C(=O)CCC1)C2c1cccnc1 (centres undefined) | -17
Cc1ccccc1NC(=O)CSc1nc(N)c(C#N)c(-c2cccs2)c1C#N | 40
N#CC1=C(N)N2C(=C(C#N)C13CCCCC3)SC1CCCCC12O (centres undefined) | -2
Cc1ccc(-c2nnc(SCC(=O)Nc3ccc(S(=O)(=O)N4CCCCCC4)cc3)o2)cc1 | 65* | HIV RNase H inh-2=?
CC1(C)OC(=O)N(Cc2ccco2)C1(C)O (centres undefined) | -5
O=C(O)CCC(=O)Nc1ccc(Br)cn1 | -17
C=CCn1c(Cc2cccs2)nnc1SCC(=O)c1cccc(Br)c1 | 15
CCn1c(SCC(=O)Nc2ccc3c(c2)c2ccccc2n3CC)nnc1-c1ccco1 | 100* | HIV RNase H inh-2=11
CCOc1ccc(N(CC(=O)NC(C)CC)S(=O)(=O)c2c(C)noc2C)cc1 (centres undefined) | 0
Cc1cc(C(=O)OCC(=O)N2CCN(c3ccccc3)CC2)c2ccccc2n1 | -24
CCn1c(SCC(=O)Nc2nccs2)nnc1-c1ccc(C)cc1 | -5
Cc1cccc(N2CSC3=C(C#N)C(c4ccc(C)o4)CC(=O)N3C2)c1 (centres undefined) | 94* | HIV RNase H inh-2=55*
CC(=O)N1CCN(c2ccc(NC(=O)c3ccccc3Br)cc2Cl)CC1 | -5
Cc1ccccc1N1C(=O)CC(N2CCC(C(N)=O)CC2)C1=O (centres undefined) | 34

Source: PubChem (University of Pittsburgh Molecular Library Screening Center)
